According to PubChem BioAssay AID463173 (ICCB-Longwood Screening Facility, Harvard Medical School, 2010):
In all, about 52,000 compounds went through this assay and about 4,300 (8.3%) were called active. This excerpt belongs to a sample that is enriched for actives. Values without a mark were called inactive. Rule as the data show it: active = survival mostly below about 52% (no sharp cut-off); inactive = mostly above about 56%.

Test system: DeltatarO mutant
Assay: S. aureus survival, RN4220 and DeltatarO strains – OD600, teichoic acid synthesis inhibitors, primary screen (AID 463173)
Details: S. aureus RN4220 wild type/DeltatarO growth, OD600, 18 h, active compounds read low, screened at 18.75 µg/mL (by protocol)

Q: `COC(=O)C1CCN(S(=O)(=O)c2cc3c4c(c2)C(C)C(=O)N4CCC3)CC1` (stereo not drawn) was tested. Which survival did it give?
A: 99%

Q: With `CC(C)c1ccc(S(=O)(=O)c2nnn3c2nc(NC2CCCC2)c2sccc23)cc1` as the compound, how does the survival read?
A: 65%

Q: Which survival does the source give for `CCOc1ccccc1C(=O)Nc1cccc2ccc(C)nc12` here?
A: 68%

Q: For `O=C(Cn1ncc2c3ccccc3n(Cc3ccccc3F)c2c1=O)NCCCc1ccccc1`, which survival is on record?
A: 81%

Q: Which survival does the source give for `COc1cc(NC(=O)CSc2nc(-c3ccc(C(C)C)cc3)no2)cc(OC)c1` here?
A: 91%

Q: Which survival does the source give for `COc1ccc(CCNC(=O)CCc2c(C)nc3c(c(C)nn3-c3ccc(C)c(C)c3)c2C)cc1OC` here?
A: 57%

Q: With `Cc1ccccc1CN1CCCN(CC(=O)Nc2c(C)cccc2C)S1(=O)=O` as the compound, how does the survival read?
A: 93%

Q: With `O=C(NCCc1ccccc1)c1ccc2c(c1)N(Cc1ccc(F)cc1)C(=O)CS2` as the compound, how does the survival read?
A: 74%

Q: `COc1ccc(CNC(=O)c2cc(=O)c3cc(C)ccc3o2)cc1` was tested. Which survival did it give?
A: 45% (active)

Q: With `COc1ccc(CC(=O)NCc2ccc3c(c2)CCN3C(=O)c2cccc(C)c2)cc1` as the compound, how does the survival read?
A: -4% (active)

Q: Which survival does the source give for `Cc1ccc(N2CC(NC(=O)/C=C\c3ccc4c(c3)OCO4)CC2=O)cc1` (stereo not drawn) here?
A: 91%

Q: With `COc1ccc(NC(=O)c2oc3ccccc3c2NC(=O)C2CCCCC2)c(OC)c1` as the compound, how does the survival read?
A: 74%

Q: With `CCC(=O)N1CCc2cc(CNC(=O)Nc3cc(C)ccc3C)ccc21` as the compound, how does the survival read?
A: 84%

Q: For `Cc1ccc(S(=O)(=O)NCCSc2nnnn2-c2ccc(Cl)c(C(=O)O)c2)cc1`, which survival is on record?
A: 138%

Q: Which survival does the source give for `Cc1c(C(=O)Nc2cccc(Cl)c2)oc2ccc(S(=O)(=O)N(C)C3CCCCC3)cc12` here?
A: 71%

Q: `Cn1c(=O)c2c(nc(NCCc3ccccc3)n2Cc2cccc(Br)c2)n(C)c1=O` was tested. Which survival did it give?
A: 50%

Q: Which survival does the source give for `COc1ccc(CCNC(=S)N(Cc2ccco2)Cc2cc3cc(OC)c(OC)cc3[nH]c2=O)cc1OC` here?
A: 73%

Q: `CCC(C)(C)n1nnnc1C(c1ccccc1)N1CCc2ccccc2C1` (stereo not drawn) was tested. Which survival did it give?
A: 79%

Q: How did the survival turn out when `CCOC(=O)Cc1c(C(=O)OCC)nnc2c(-c3ccccc3)c(C)nn12` was run?
A: 75%

Q: `COc1cc(OC)cc(C(=O)Nc2ccc3nc(N4CCCCC4)cc(C)c3c2)c1` was tested. Which survival did it give?
A: 31% (active)

Q: How did the survival turn out when `Fc1ccc(-c2cc(-c3nc(-c4cccc(Cl)c4)no3)[nH]n2)cc1` was run?
A: 88%

Q: For `Cc1ccc(NC(=O)Cn2nc(N3CCN(c4ccccc4)CC3)ccc2=O)cc1F`, which survival is on record?
A: 83%

Q: With `COc1ccccc1NC(=O)CSc1nnc2c(n1)[nH]c1ccccc12` as the compound, how does the survival read?
A: 77%

Q: With `CN1CCN(Cn2c(O)c(N=NC(=O)c3ccc(Br)cc3)c3cc(Br)ccc32)CC1` as the compound, how does the survival read?
A: 87%

Q: How did the survival turn out when `COc1cccc(CNC(=O)CN(C)S(=O)(=O)c2ccc3[nH]c4c(c3c2)CCCC4)c1` was run?
A: 75%

Q: With `Cc1c(Cl)cccc1Nc1nc2ccc(C(=O)c3ccccc3)cc2n2cnnc12` as the compound, how does the survival read?
A: 77%

Q: For `CCOc1ccccc1NC(=O)C(C)N(c1ccccc1)S(C)(=O)=O` (stereo not drawn), which survival is on record?
A: 91%

Q: Which survival does the source give for `O=C(NCc1noc2ccccc12)N1CCN(c2ccccc2F)CC1` here?
A: 40%

Q: Which survival does the source give for `CCCN1C(=O)C2(c3ccccc31)c1c(oc3ccc(F)cc3c1=O)C(=O)N2CCCOC(C)C` (stereo not drawn) here?
A: 93%

Q: With `CC(=O)c1ccc(NC(=O)CC2Nc3cccc4cccc(c34)NC2=O)cc1` (stereo not drawn) as the compound, how does the survival read?
A: 72%

Q: With `COC(=O)c1ccc(NC(=O)CCNS(=O)(=O)c2cccc3nsnc23)cc1` as the compound, how does the survival read?
A: 65%

Q: With `Cc1cc(C)cc(NC(=O)c2sc3nc(-c4cc5ccccc5oc4=O)[nH]c(=O)c3c2C)c1` as the compound, how does the survival read?
A: 43% (active)

Q: `O=C(NC1CCCCCC1)C1CCN(C(=O)N2CCOc3ccc(Cl)cc32)CC1` was tested. Which survival did it give?
A: 46% (active)

Q: For `CCN(CC)S(=O)(=O)c1ccc2c(c1)N(CC(=O)Nc1cccc(C)c1C)C(=O)C1CCCN21` (stereo not drawn), which survival is on record?
A: -2% (active)

Q: `CCCNC(=O)c1ccc(Cn2c(SCC(=O)NC(C)C)nc3ccccc3c2=O)cc1` was tested. Which survival did it give?
A: 102%

Q: How did the survival turn out when `CN(C)CCN(C(=O)c1ccco1)c1nc2c(F)cc(F)cc2s1` was run?
A: 72%

Q: `CCN(CC)CCCNC(=O)CN1N=C(c2ccccc2)CCC1=O` was tested. Which survival did it give?
A: 87%

Q: With `COc1ccc(OC)c(C2NC(=O)NC(C)=C2C(=O)Nc2cc(C)cc(C)c2)c1` (stereo not drawn) as the compound, how does the survival read?
A: 47%

Q: With `Cc1ccc(C)n1-c1nnc(N2CCCC(C(=O)NCc3ccc(F)cc3)C2)s1` (stereo not drawn) as the compound, how does the survival read?
A: 93%

Q: How did the survival turn out when `CCOc1ccccc1CNC(=O)c1cnn(-c2ccc(C)cc2)c1-n1cccc1` was run?
A: 37% (active)

Q: For `CCc1ccccc1NC(=O)Cn1cc(C(=O)c2ccncc2)c(=O)c2cc(C)ccc21`, which survival is on record?
A: 83%

Q: For `Cc1cc(Nc2ccc(C(C)C)cc2)nc(-n2nc(C)cc2C)n1`, which survival is on record?
A: 90%

Q: Which survival does the source give for `Cc1ccc(CNc2oc(-c3ccc(COc4ccc(C)cc4)o3)nc2C#N)cc1` here?
A: 65%

Q: For `CC1CCN(S(=O)(=O)c2ccc(NC(=O)Nc3ccccc3)cc2)CC1`, which survival is on record?
A: 9% (active)

Q: With `O=C(NCc1cccc(Br)c1)C1CCCCN1S(=O)(=O)c1ccc(F)cc1` (stereo not drawn) as the compound, how does the survival read?
A: 89%

Q: How did the survival turn out when `Cc1ccc2sc(-c3ccc(N)cc3)nc2c1` was run?
A: 12% (active)

Q: How did the survival turn out when `CCc1ccc(NC(=O)CN2CCSc3ccc(S(=O)(=O)N4CCCC4)cc32)cc1` was run?
A: -4% (active)

Q: For `CCc1ccc(NC(=O)C2CCN(c3nnc(-n4c(C)ccc4C)s3)CC2)cc1`, which survival is on record?
A: 79%

Q: How did the survival turn out when `CCOC(=O)C1CCN(C(=O)c2ccc3c(c2)sc2nc(-c4ccc(OC)cc4)cn23)CC1` was run?
A: 78%

Q: For `CCc1ccc(NC(=O)COC(=O)CCCC2=NS(=O)(=O)c3ccccc3N2)cc1`, which survival is on record?
A: 109%

Q: `COc1ccc(CNC(=O)COCc2cc(-c3ccc4c(c3)OCO4)on2)cc1` was tested. Which survival did it give?
A: 94%

Q: For `CCn1ccc2cc(S(=O)(=O)N3CCCN(C(=O)Nc4ccccc4OC)CC3)ccc21`, which survival is on record?
A: 80%

Q: For `Cc1ccc(CN2C(=O)C3(c4ccccc42)N(c2cccc(F)c2)C(=O)CS3(=O)=O)cc1` (stereo not drawn), which survival is on record?
A: 75%

Q: For `CC(C)(C)OC(=O)N1CCC(c2c(C(=O)NC3CCCCC3)cnn2-c2ccc(F)cc2F)CC1`, which survival is on record?
A: 76%

Q: Which survival does the source give for `Cc1oc(-c2ccccc2Cl)nc1CS(=O)CC(=O)NCc1ccccc1Cl` (stereo not drawn) here?
A: 54%

Q: How did the survival turn out when `Cc1ccc2nc(N3CCN(c4cccc(Cl)c4)CC3)c(-n3nc(C)cc3C)nc2c1` was run?
A: 0% (active)

Q: How did the survival turn out when `COc1ccc(-c2cc(=O)c3cc(OCC(=O)OC(C)C)ccc3o2)cc1` was run?
A: 124%

Q: Which survival does the source give for `COCCNC(=O)c1cnc2sc(N3CCC(C)CC3)nn2c1=O` here?
A: 86%

Q: With `COc1ccc(C(=O)Nc2nnc(S(=O)(=O)N3CCCCCC3)s2)cc1OC` as the compound, how does the survival read?
A: 80%

Q: With `Cc1ccc(-n2nc(C)c3c(C(=O)Nc4ccc(C)cc4Cl)cc(C)nc32)cc1` as the compound, how does the survival read?
A: 63%

Q: `Cc1cccc(NC(=O)C(=O)NCC(c2cccnc2)N2CCc3ccccc32)c1C` (stereo not drawn) was tested. Which survival did it give?
A: 53%

Q: `O=C(Nc1ccccc1)c1cc2c(-c3ccccc3)nn(-c3ccccc3)c2s1` was tested. Which survival did it give?
A: 44% (active)

Q: With `O=C(O)c1ccccc1C(=O)Nc1ccc(Br)c2cccnc12` as the compound, how does the survival read?
A: 49%

Q: `CCOc1ccc(Nc2oc(/C=C/c3cc(OC)c(OC)c(OC)c3)nc2C#N)cc1` was tested. Which survival did it give?
A: 58%

Q: With `CCOC(=O)c1cc(-c2ccc(OC)cc2)n(CCC(=O)Nc2cccc(C(C)=O)c2)c1C` as the compound, how does the survival read?
A: 64%

Q: `CCC(C(=O)Nc1ccc(C(=O)OC)cc1)n1nc(-c2ccc(C)c(C)c2)ccc1=O` (stereo not drawn) was tested. Which survival did it give?
A: 86%

Q: For `O=C(Cn1c(=O)n(-c2ccc(Cl)cc2)c(=O)c2c3c(sc21)CCC3)c1ccc(F)cc1`, which survival is on record?
A: 51%

Q: `O=C(Cn1c(=O)c2ccccc2n(CC(=O)Nc2ccc(F)cc2F)c1=O)NCCc1ccccc1` was tested. Which survival did it give?
A: 81%

Q: For `Cc1ccc(NC(=O)Cc2coc3ccc(C(C)C)cc23)c(C)c1`, which survival is on record?
A: 88%

Q: Which survival does the source give for `Cc1ccc(Nc2cc(-c3ccccc3)nc(C)n2)cc1` here?
A: 24% (active)

Q: With `CCN1CCSc2ccc(C(=O)NC(C)c3ccccc3)cc21` (stereo not drawn) as the compound, how does the survival read?
A: 66%

Q: `COc1ccc(NC(=O)Cn2nnc3sc4c(c3c2=O)CCCC4)cc1` was tested. Which survival did it give?
A: 61%

Q: `Cc1ccc(CNc2nc(-c3ccco3)nn2S(C)(=O)=O)cc1` was tested. Which survival did it give?
A: 113%

Q: With `COc1ccccc1-c1nc2cc(NC(=O)c3ccccc3Cl)ccc2o1` as the compound, how does the survival read?
A: 61%

Q: With `NC(=O)Cn1c(-c2nonc2N)nc2ccccc21` as the compound, how does the survival read?
A: 62% (active)

Q: Which survival does the source give for `COc1cccc(CNS(=O)(=O)c2cc3[nH]c(=O)c(=O)[nH]c3cc2C)c1` here?
A: 67%

Q: How did the survival turn out when `Cc1cccc(N(C)S(=O)(=O)c2ccc3c(c2)NC(=O)CC(=O)N3)c1` was run?
A: 86%

Q: With `Cc1ccc(OCCn2c(C3CC(=O)N(Cc4ccc(F)cc4)C3)nc3ccccc32)c(C)c1` (stereo not drawn) as the compound, how does the survival read?
A: 3% (active)

Q: `CC(C)C1C(=O)Nc2ccc(S(=O)(=O)NCCc3ccc(Cl)cc3)cc21` (stereo not drawn) was tested. Which survival did it give?
A: 77%

Q: How did the survival turn out when `Cc1cc2ncn(S(=O)(=O)c3ccc(S(N)(=O)=O)cc3)c2cc1C` was run?
A: 84%

Q: `CCOC(=O)c1c(NC(=O)CSc2cn(CCNC(=O)c3c(F)cccc3F)c3ccccc23)sc2c1CCC2` was tested. Which survival did it give?
A: 93%

Q: For `Cc1ccc(CNC(=O)Cn2c(=O)n(-c3ccc(C)c(F)c3)c(=O)c3sc4ccccc4c32)cc1`, which survival is on record?
A: 75%

Q: Which survival does the source give for `COc1cccc(C(=O)N(Cc2cccc(Cl)c2)Cc2ccco2)c1` here?
A: 68%

Q: With `CCCCOc1cccc(C2c3c(-c4cc(C)ccc4O)n[nH]c3C(=O)N2CCOC)c1` (stereo not drawn) as the compound, how does the survival read?
A: 10% (active)

Q: With `O=C(NCc1cccs1)c1ccc(CSc2nc3ccncc3n2Cc2ccccc2)cc1` as the compound, how does the survival read?
A: 110%

Q: For `COc1cccc(NC(=O)CSc2nc(C)c(Cc3ccccc3)c(=O)[nH]2)c1`, which survival is on record?
A: 58%

Q: With `CCNc1nc(Oc2ccc(=O)n(-c3ccccc3)n2)nc(N(C)C)n1` as the compound, how does the survival read?
A: 84%

Q: How did the survival turn out when `CCC(NC(=O)Nc1cc(OC)ccc1OC)c1c(-n2cccc2)sc2c1CCN(CC)C2` (stereo not drawn) was run?
A: 88%

Q: `CN1CCN(S(=O)(=O)c2cccc(S(=O)(=O)c3ccc(Cl)c(Cl)c3)c2)CC1` was tested. Which survival did it give?
A: 102%

Q: `Cc1ccc(-n2c(=O)cc(N3CCN(c4ccccc4Cl)CC3)[nH]c2=O)cc1` was tested. Which survival did it give?
A: 25% (active)

Q: With `COC(=O)c1c(C)sc(-c2c(-c3ccc4c(c3)OCCO4)[nH]c3c2c(=O)[nH]c(=O)n3C)c1O` as the compound, how does the survival read?
A: 37% (active)

Q: `N#Cc1c(N2C(=O)C3C4C=CC(C4)C3C2=O)sc2c1CCCC2` (stereo not drawn) was tested. Which survival did it give?
A: 71%

Q: Which survival does the source give for `CC(NC(=O)CN(c1ccc(Cl)cc1Cl)S(=O)(=O)c1ccccc1)c1ccccc1` (stereo not drawn) here?
A: 37% (active)
